Bioassay records deposited in PubChem BioAssay by National Center for Advancing Translational Sciences (NCATS).
Hits are enriched below; roughly 2.8% of the tested compounds scored in any of these assays.
Pol kappa inh: qHTS for Inhibitors of Polymerase Kappa. Potency, µM (doses to about 107 µM), without a hit: at the highest dose activity, negative = inhibition, usual class: inhibitors. DNA polymerase kappa (Homo sapiens), Q9UBT6. 400,000 tested, 0.53% active. purified Pol kappa, fluorescent DNA synthesis assay, 10 min; note: potency is the fitted concentration of half-maximal effect; % is set by controls: 0 for no effect and ±100 for the full control effect
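10 nM Pol kappa preincubated 15 min at room temperature with compounds, then reaction started with substrate at 50 nM final. Fluorescence read kinetically at 0 and 10 min; buffer-only wells served as negative control.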
PI5P4K alpha inh: qHTS for Inhibitors of phosphatidylinositol 5-phosphate 4-kinase (PI5P4K); Phosphatidylinositol 5-phosphate 4-kinase type-2 alpha (Homo sapiens), P48426; PI5P4Kalpha enzyme, ADP-Glo luminescence, 60 min; stronger effect = lower value; max response, %; 330,000 tested, 1.2% active; AID 652105, 2013; active = max response of -50% or lower; inconclusive = between -30% and -50%; inactive = -30% or higher; note: value at the top dose of about 77 µM; % is set by controls: 0 for no effect and ±100 for the full control effect
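Compounds were pin-transferred onto PI5P4Kalpha and substrate in HEPES pH 7.4 buffer with EGTA, CHAPS and 5% DMSO. ATP (5 microM final) started the reaction, which ran 60 minutes at room temperature before ADP-Glo detection.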
POLB inh: qHTS Assay for Inhibitors of DNA Polymerase Beta. AID 485314, 2010. Potency, µM (top dose mostly 114 µM), for inactives: top-dose activity change, negative = inhibition, usual class: inhibitors. 340,000 tested, 1.3% active. P06746. Pol beta primer extension/strand displacement, fluorescence kinetic; note: potency is the fitted concentration of half-maximal effect; % is set by controls: 0 for no effect and ±100 for the full control effect
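Pol beta (10 nM) and compounds were preincubated 15 min at room temperature, then 50 nM substrate (final) started primer extension/strand displacement. Reads were taken at 0 and 10 min; concentration-response data were fitted to a four-parameter Hill equation.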
PI4K2A block: qHTS for small molecular inhibitors of PI4K2A; Phosphatidylinositol 4-kinase type 2-alpha (Homo sapiens), Q9BTU6; activity change, negative = inhibition, % at 76.9 µM; purified PI4K2A, ADP-Glo luminescence, 1 h; stronger effect = lower value; 420,000 tested, 0.13% active; in the data active = activity change below about -50%; inconclusive = mostly about -30% to -49%;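 note: -100% = wells without enzyme as full effect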
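Compounds are screened against recombinant PI4K2A using PI as substrate and ATP, the latter dispensed at 300 microM. Reactions run one hour at ambient temperature before ADP-Glo detection; full inhibition defined by wells lacking enzyme.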
Pol iota inh: qHTS for Inhibitors of Polymerase Iota; DNA polymerase iota (Homo sapiens), Q9UNA4; AID 588590, 2011; Potency, µM (series often up to 115 µM), for the others: at the top dose activity, negative = inhibition, hits mostly inhibitors; 390,000 tested, 1% active; Pol iota fluorescent replication assay, 10 min; note: potency is the fitted concentration of half-maximal effect
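Pol iota at 10 nM preincubated 15 min with compounds at room temperature; reaction started with fluorescent substrate, 50 nM final. Fluorescence read kinetically at 0 and 10 min; buffer-only wells as negative control.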
POLH inh: qHTS for Inhibitors of Polymerase Eta; Potency, µM (series often up to 114 µM), for inactives: at the highest dose activity change, negative = inhibition, hits mostly inhibitors; AID 588591, 2011; recombinant Pol eta, fluorescent DNA replication assay; 390,000 tested, 1.2% active; note: potency is the fitted concentration of half-maximal effect; % is set by controls: 0 for no effect and ±100 for the full control effect
Target sequence (Q9Y253 whole entry, looked up): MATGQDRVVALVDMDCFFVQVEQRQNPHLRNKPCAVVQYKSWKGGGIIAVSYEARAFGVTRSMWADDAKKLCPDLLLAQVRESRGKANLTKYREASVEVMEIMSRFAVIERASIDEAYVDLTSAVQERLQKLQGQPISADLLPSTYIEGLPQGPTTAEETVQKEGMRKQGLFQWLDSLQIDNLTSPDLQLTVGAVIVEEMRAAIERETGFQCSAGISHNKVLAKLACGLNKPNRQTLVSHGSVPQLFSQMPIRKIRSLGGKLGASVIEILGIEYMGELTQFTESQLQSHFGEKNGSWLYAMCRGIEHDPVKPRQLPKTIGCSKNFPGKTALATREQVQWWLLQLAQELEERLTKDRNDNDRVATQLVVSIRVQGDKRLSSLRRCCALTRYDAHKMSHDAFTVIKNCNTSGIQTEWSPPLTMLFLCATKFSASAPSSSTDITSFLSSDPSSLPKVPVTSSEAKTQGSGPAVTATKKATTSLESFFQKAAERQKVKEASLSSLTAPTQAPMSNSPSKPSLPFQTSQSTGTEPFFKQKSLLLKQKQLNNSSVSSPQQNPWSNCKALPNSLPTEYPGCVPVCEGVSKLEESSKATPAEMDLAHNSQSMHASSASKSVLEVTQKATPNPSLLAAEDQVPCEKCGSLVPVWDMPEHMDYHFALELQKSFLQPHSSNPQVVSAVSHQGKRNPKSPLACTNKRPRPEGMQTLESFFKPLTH
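Fluorescent replication assay: 50 nM final substrate added after a 15 min room-temperature compound preincubation with 10 nM enzyme. Signal taken at 0 min and again at 10 min.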
An asterisk follows results filed as active; ? = inconclusive; . = no result shown; [ ] = another dose, or the depositor's remark. Unless noted, calls come from the whole dose curve; as a rule, active = well fitted inhibition curve with a large enough effect; inconclusive = small, poorly fitted or top-dose-only effect, or another doubt; inactive = no such curve, though single readings can be large or run the other way.

SMILES | Pol kappa inh | PI5P4K alpha inh | POLB inh | PI4K2A block | Pol iota inh | POLH inh
O=C(O)C1Nc2ccccc2C2C=CCC12 (stereo not drawn) | 6.31µM* | . | . | . | 3.55µM* | .
c1ccc(-c2nc(-c3ccccn3)no2)cc1 | 0.4% | . | 11.2% | ? | 25.6% | 2.9%
C(=C1c2ccccc2Oc2ccccc21)c1ccccc1 | -22.8% | . | . | . | -4.5% | .
CCCN1CCCC(c2cccc(S(C)(=O)=O)c2)C1 (stereo not drawn) | -15.6%[60.1 µM] | . | . | . | . | .
COc1ccc(N2CCN(C(=O)COc3ccc4ccccc4c3)CC2)cc1 | -6.3% | 2.5 | 7.6% | 4.5 | 8.3% | 5.4%
O=C1Nc2cc(C(=O)NCCCN3CCCC3)ccc2S/C1=C/c1cccc(Cl)c1 | . | -51.4* | . | 1.2 | . | -3.9%
Nc1nc(N)c(N=Nc2ccc(S(N)(=O)=O)cc2)c(=O)[nH]1 | 7.3% | -61.8* | ? | -12.9 | 24.6% | -7.0%
COc1cccc2c1C(=O)c1c(O)c3c(c(O)c1C2=O)C[C@](O)(C(C)=O)C[C@H]3O[C@@H]1C[C@H](N)[C@H](O)[C@H](C)O1 | 2.38µM* | . | . | . | . | .
O=C(Nc1ccc(S(=O)(=O)N2CCOCC2)cc1)c1nn(-c2ccc(F)cc2)ccc1=O | 15.6% | 3.8 | 5.9% | -3.3 | 43.0% | -11.7%
Cc1c(NC(=O)COC(=O)c2c3c(nc4ccccc24)CCCC3)c(=O)n(-c2ccccc2)n1C | -0.4% | -1.4 | -19.5% | -2.2 | ? | -17.7%
CCC(CO)Oc1cc(NCc2ccccc2)c2ncn(C(C)C)c2c1 (stereo not drawn) | 10.8% | -1.2 | . | -14.9 | 17.8µM* | -9.4%
COc1ccc(N2CC(=O)N(c3ccc(OC)c(OC)c3)CC2=O)cc1OC | -5.5% | -6.5 | -0.5% | 5.3 | 6.5% | -5.9%
O=C(COc1cccc(NC(=O)c2ccccc2)c1)c1ccccc1 | -15.8% | 11.1 | 11.2% | -0.5 | 14.4% | 4.5%
COc1cc(OC)cc(C(=O)OCC(=O)NCc2ccco2)c1 | -38.2% | -6.1 | . | -9.9 | 44.7µM* | ?
Oc1ccc(/C=N/Nc2ccnc3cc(Cl)ccc23)c(O)c1O | 44.7µM* | -74.4* | 14.1µM* | -14.3 | ? | ?
O=C(OC12CCCN(C1)/C(=C/c1ccncc1)C2)c1ccc(Cl)cc1 (stereo not drawn) | . | . | . | 2.3 | . | .
COc1ccc(-c2c[n+]3c4n2CCCCC4=C(c2ccc(Br)cc2)C3)cc1 | -2.2% | . | 25.1µM* | -4.1 | ? | 1.4%
CCC1(OC(=O)CN(C)C)C(=O)OCc2c1cc1n(c2=O)Cc2cc3c(N)cccc3nc2-1 (stereo not drawn) | ? | -2.4 | . | -61.8* | 8.91µM* | 7.94µM*
CCOc1cc(CNS(=O)(=O)c2cn(C)cn2)cc(OCC)c1OCC | 20.7% | 0.7 | -8.6% | -3.1 | 21.0% | -4.3%
COC(=O)[C@]12C[C@H](CC(=O)NCc3cccc4ccccc34)C(=O)N(Cc3ccco3)C1=C[C@H](C(C)C)O[C@@H]2C1CC1 | . | . | . | -3.5 | . | .
COc1ccc(Nc2nc(N3CCCC3)nc3ccccc23)c(OC)c1 | -21.5% | . | 20µM* | -1.9 | ? | -18.1%
COc1ccc(S(=O)(=O)Cc2ccc(C(=O)N3CCc4ccccc4C3)o2)cc1 | 2.6% | -26.3 | -22.1% | -2.7 | 13.4% | -8.9%
Cc1occc1C(=O)N/N=C/c1ccc(OCc2ccccc2)cc1 | -19.3% | 1.7 | -6.9% | -4.6 | ? | 33.8%
CCc1nc(SCC(=O)Nc2nccs2)c2oc3ccccc3c2n1 | -20.3% | 0.6 | 15.8µM* | 0.6 | 31.6µM* | ?
C#CCSc1nsc(SCC#C)c1C#N | ? | . | 44.7µM* | -10.5 | 20µM* | 17.8µM*
